High-throughput results as filed in PubChem BioAssay.
DAX1 inh-1 – DAX1 (NR0B1) inhibitors, primary screen, cell-based, HEK293, Gal4-DAX1, luciferase luminescence; Nuclear receptor subfamily 0 group B member 1 (Homo sapiens), P51843; HEK293 Gal4-DAX1 luciferase reporter; inhibition, % at 6.75 µM; 340,000 tested, 0.99% active; AID 504766, 2011;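 active means inhibition above the mean over all tested compounds plus 3 SD, cut at about 4.2% in these data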;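 further: 0% = DAX1-transfected cells with DMSO and 100% = empty-vector control cells with DMSO; inhibition shows as a rise in luminescence from relieved DAX1 repression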
Target sequence (P51843 207-470 limits assumed): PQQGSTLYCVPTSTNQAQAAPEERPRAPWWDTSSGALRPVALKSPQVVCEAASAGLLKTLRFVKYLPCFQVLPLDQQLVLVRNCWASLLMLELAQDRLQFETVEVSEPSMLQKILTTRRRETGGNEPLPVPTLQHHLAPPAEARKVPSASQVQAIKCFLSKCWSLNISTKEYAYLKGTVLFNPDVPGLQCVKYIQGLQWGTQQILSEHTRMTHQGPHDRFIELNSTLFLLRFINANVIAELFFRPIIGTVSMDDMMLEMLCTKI
DAX1 inh-2 – DAX1 (NR0B1) inhibitors on StAR promoter, primary screen, cell-based, luminescence, SF-1 (NR5A1), full-length DAX-1; inhibition, % at 6.8 µM; HEK293T StAR-luciferase reporter, SF-1/DAX-1 repression relief; AID 652010, 2013; 370,000 tested, 1.1% active;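 active means inhibition above the mean over all tested compounds plus 3 SD, cut at about 3.6% in these data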;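 further: 0% = DAX-1 cells with DMSO and 100% = cells lacking DAX-1 with DMSO; higher inhibition means more luminescence from relief of DAX-1 repression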
hcDAF-12 act – H. contortus DAF-12 nuclear receptor activators, primary screen, cell-based, luminescence, HEK293, lit1-tk-luc reporter. HEK293 hcDAF-12 lit1-tk-luc reporter; 0% DMSO, 100% Δ7-dafachronic acid. activation, % at 6.8 µM. 370,000 tested, 1.4% active;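 active means activation above the mean of all tested compounds plus 3 SD, cut at about 5.5% in these data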;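 further: 100% = response to 3 µM Δ7-dafachronic acid high control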
hgDAF12 agonist – H. glycines DAF-12 receptor agonists, primary screen, cell-based, luminescence, HEK293, GAL4 fusion, UAS-luciferase. Nuclear hormone receptor DAF-12 (Heterodera glycines), GAL4 fusion. HEK293 GAL4-hgDAF12 UAS-luciferase reporter, agonist luminescence; normalized to butyrate control. activation, % at 6.8 µM. 370,000 tested, 1.8% active. AID 687014, 2013;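 active means activation above a cutoff set at the mean of all screened compounds plus 3 SD, cut at about 10% in these data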;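 further: 0% = DMSO wells and 100% = sodium butyrate wells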
ssDAF12 agonist – S. stercoralis DAF-12 nuclear receptor activators, primary screen, cell-based, luminescence, HEK293, GRIP1 co-expression, lit1-tk-luc | Nuclear hormone receptor DAF-12 (Strongyloides stercoralis) | HEK293 ssDAF-12/GRIP1 lit1-tk-luc reporter; % of 3 µM dafachronic acid response | activation, % at 6.8 µM | 370,000 tested, 1% active | AID 652126, 2013;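 active means activation above the mean over all tested compounds plus 3 SD, cut at about 0.9% in these data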;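 further: 0% = DMSO-only wells and 100% = 3 µM delta7-dafachronic acid wells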
LXR ag – LXR agonists, Gal4 luciferase reporter, confirmation, counter-screen for hcDAF-12 agonist project, cell-based, luminescence, HEK293, H. contortus campaign; AID 743027, 2013; activation, % at 6.8 µM; 3,400 tested, under 10 active; HEK293 Gal4-LXR tk-luc reporter, 24 h; normalized: DMSO 0%, positive control 100%; shares compounds with hcDAF-12 act;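 active means mean percent activation of the reporter above a cutoff set as the average over tested compounds plus their standard deviation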
hcDAF12 conf – H. contortus DAF-12 receptor agonists, confirmation, cell-based, luminescence, HEK293, lit1-tk-luc, triplicate; HEK293 hcDAF-12 lit1-tk-luc reporter; % of Δ7-dafachronic acid response; 3,400 tested, 61% active; activation, % at 6.8 µM; shares compounds with hcDAF-12 act;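 active means mean activation across triplicate tests above the threshold derived from the earlier primary screen, cut at about 5.5% in these data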;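 further: 0% = DMSO only wells and 100% = 3 µM Δ7-dafachronic acid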
The depositor's hits bear a star; nt = no result shown. Only some compounds are listed: those with a hit (about 4.1% of all), similar ones and a draw of the others.

SMILES	DAX1 inh-1	DAX1 inh-2	hcDAF-12 act	hgDAF12 agonist	ssDAF12 agonist	LXR ag	hcDAF12 conf
NC1=NC(=O)/C(=C\c2ccc(-c3ccc(Cl)cc3)o2)S1	1	0	6.5*	5	0.9*	0	7.7*
NC(=O)C1CCCN(C(=S)Nc2cccc3ccccc23)C1 (configuration not stated)	1	1	7.7*	2	0	0	0
c1ccn(-c2ccc(-c3ccn[nH]3)cc2)c1	4	2	10*	13*	2.2*	1	4
O=c1cc(-c2ccccc2)nc2n1Cc1ccccc1-2	0	-1	1	3	-2	nt	nt
Clc1ccccc1C1SCC2Nc3ccccc3CN21 (configuration not stated)	1	1	7.1*	5	0	0	7.1*
O=C(NCc1ccc(Cl)cc1Cl)Nc1ccccc1	1	1	7.4*	7	-1	0	4
COc1ccc([C@H]2CC(=O)C[C@@H](CCn3cc(-c4ccc(F)cc4)nn3)O2)cc1	nt	0	1	-1	-1	nt	nt
O=C(C(=O)N1CCN(C(=O)c2ccco2)CC1)c1ccccc1	nt	0	-2	1	-1	nt	nt
CC(C)c1ccc(OC[C@@H](O)CN2CCC(C(O)(c3ccccc3)c3ccccc3)CC2)cc1	nt	-1	0	-2	-2	nt	nt
Cc1cccc(C)c1NC(=O)c1cnn(-c2ccccc2)c1C	1	-1	0	1	-1	nt	nt
COCCCNC(=O)C(=O)C1C(=O)Nc2ccccc21 (configuration not stated)	0	0	11*	0	0	0	3
Cc1ccc(-c2nnc(SCC(=O)NNC(=S)Nc3ccccc3)n2C2CCCCC2)cc1	nt	0	-2	0	-1	nt	nt
Fc1ccc(-c2nnc(NC3=NCCCCC3)o2)cc1	-4	0	2	-4	-2	nt	nt
Cc1ccc2nc(NC(=O)c3cccs3)sc2c1	-2	3	10*	11*	1.1*	2	5.9*
CCc1csc(N2[C@H](CN(CCOC)S(=O)(=O)c3ccccc3[N+](=O)[O-])[C@H](c3ccccc3)[C@@H]2CO)n1	nt	-1	-2	1	-1	nt	nt
CC1CCN(CC(O)COc2ccc(-c3ccccc3)cc2)CC1 (configuration not stated)	2	1	0	1	-1	nt	nt
CCCCS(=O)(=O)N1C2=NC(C(=O)OCC)=C(C(=O)OCC)C3N(Cc4ccc(C#N)cc4)c4ccccc4[C@]23C[C@H]1C(=O)OC (some centres not stated)	nt	-2	-2	-2	-1	nt	nt
CC1CCCC(C)N1C(=O)c1cc(-c2ccc3c(c2)OCO3)on1 (configuration not stated)	1	2	6.6*	11*	0	1	5
Cc1oc2cc3oc(=O)c(CCC(=O)N[C@H](C(=O)O)C(C)C)c(C)c3cc2c1C	2	0	2	1	-1	nt	nt
O=c1[nH]c2ccccc2nc1/C=C(\O)c1cccs1	2	2	7.8*	10*	0	1	13*
COc1ccc(-c2cc(-c3ccccc3)no2)cc1	-1	4.0*	11*	11*	0.9*	2	11*
COc1ccc(C2CC(=O)C(c3ccc([N+](=O)[O-])cc3)=CN2Cc2ccccc2)cc1 (configuration not stated)	nt	-3	-2	-2	-1	nt	nt
COC(=O)C1=C(C)NC(=S)NC1c1cccc(OC)c1 (configuration not stated)	nt	0	-1	-2	0	nt	nt
Cc1ccc(/C=N/N2CCN(Cc3ccccc3)CC2)s1	2	1	2	3	-1	nt	nt
CN(C)c1ccc(C(=O)OCC(=O)N2CCCCCC2)cc1	1	2	1	7	-1	nt	nt
SMILES	DAX1 inh-1	DAX1 inh-2	hcDAF-12 act	hgDAF12 agonist	ssDAF12 agonist	LXR ag	hcDAF12 conf
CCCOc1ccc(C2Nc3cccc4cccc(c34)N2)cc1	0	0	6.7*	2	0	0	4
COc1ccccc1-c1nnc(SCC(=O)N2CCCC2)o1	3	1	6.7*	1	1.4*	0	9.1*
S=C(c1cccs1)N1CCCC1	-1	0	-1	3	-1	nt	nt
O=C(Nc1ccc2c(c1)CCC2)c1cccc(OC(F)F)c1	nt	3	7.4*	11*	1.3*	1	4
CCN(CC)c1ccc(/C=N/NC(=O)c2ccccn2)cc1	4	1	6.8*	11*	1	1	7.1*
CCOc1cc(CCNC(=O)c2cc3ccsc3n2C)ccc1OC	nt	-1	0	0	-2	nt	nt
C[C@@H](C(=O)NCC1CCCO1)N1C(=O)N2CCc3c([nH]c4ccccc34)[C@@]2(C)C1=O (some centres not stated)	3	0	1	-2	-1	nt	nt
Cc1ccc(NC(=O)C2(S(=O)(=O)c3ccc(C)cc3)CC2)cc1	0	nt	nt	nt	nt	nt	nt
CCCCCCCCN1C(=O)[C@@H](CC(=O)NCC23CC4CC(CC(C4)C2)C3)C[C@@]2(C(=O)OC)C1=C[C@H](C(C)(C)C)O[C@@H]2C	nt	0	0	-1	-1	nt	nt
COC(=O)c1c(C)oc(C)c1S(=O)(=O)N1CCCCC1	1	-1	-2	-1	-2	nt	nt
O=C(Nc1ccc2[nH]ccc2c1)c1ccccc1	-2	3	9.2*	12*	1	2	9.5*
COc1ccc(C(=O)O/N=C(\N)c2ccc(Cl)cc2)cc1	2	0	-2	6	-1	nt	nt
COCc1nnc(NS(=O)(=O)c2ccccc2)s1	-1	0	-1	-2	-1	nt	nt
O=C(C1CCCN1S(=O)(=O)c1ccc(Br)s1)N1CCc2ccccc2C1 (configuration not stated)	nt	0	-4	0	-1	nt	nt
CC1CCCCN1C(=O)CSc1nnc(-c2ccccc2O)o1 (configuration not stated)	2	2	15*	16*	1.7*	1	20*
